# Bioassay records: PubChem BioAssay, National Center for Advancing Translational Sciences (NCATS)
# Shown are actives, neighbours in structure and some others; about 11% of the full set was active somewhere.
# Tau FP inhib: tau fibrillization inhibition (FP). Potency, µM (highest dose often 57.7 µM), inactives show top-dose activity, negative = inhibition, usual class: inhibitors. AID 1468. 280,000 compounds, 0.39% hits. K18 P301L tau heparin fibrillization, Alexa594 FP, 6 h. P10636; further: potency means the concentration at half of the fitted maximal effect; nearly all actives have a fitted effect of over 55% in size
# Target sequence (P10636 561-689 P618L limits assumed): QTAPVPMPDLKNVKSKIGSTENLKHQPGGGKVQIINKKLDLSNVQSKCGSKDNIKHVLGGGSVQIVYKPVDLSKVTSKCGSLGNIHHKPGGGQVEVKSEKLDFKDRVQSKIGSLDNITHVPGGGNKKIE
#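 Human tau K18 […] P301L fragment, 15 uM unlabeled plus 0.24 uM Alexa 594-labeled tau (final), with compound and 20 uM heparin in 100 mM sodium acetate pH 7; 6 hr at 37 C, then Alexa 594 FP read.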
# Tau fluor counter: counter-screen for tau fibril formation inhibitors; tau K18 P301L Alexa594 fluorescence, heparin fibrillization; Potency, µM (doses to about 57.7 µM), inactives show at the highest dose activity change, negative = decrease; 280,000 compounds, 0.93% hits; further: potency means the concentration at half of the fitted maximal effect; nearly all actives have a fitted effect of over 55% in size
#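 Human K18 P301L tau (15 uM unlabeled plus 0.24 uM Alexa 594-labeled, final) in 100 mM sodium acetate pH 7 was mixed with compound and 20 uM heparin and incubated 6 hr at 37 C.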
# G9a block: G9a (human) methyltransferase inhibition; Potency, µM (series often up to 102 µM), for inactives: at the top dose activity, negative = inhibition, usual class: inhibitors; G9a H3K9 monomethylation, AlphaScreen, 2 h; Q96KQ7; AID 504332; 350,000 compounds, 8.8% hits; further: potency means the concentration at half of the fitted maximal effect; nearly all actives have a fitted effect of over 75% in size
# Target sequence (Q96KQ7 913-1193 limits assumed): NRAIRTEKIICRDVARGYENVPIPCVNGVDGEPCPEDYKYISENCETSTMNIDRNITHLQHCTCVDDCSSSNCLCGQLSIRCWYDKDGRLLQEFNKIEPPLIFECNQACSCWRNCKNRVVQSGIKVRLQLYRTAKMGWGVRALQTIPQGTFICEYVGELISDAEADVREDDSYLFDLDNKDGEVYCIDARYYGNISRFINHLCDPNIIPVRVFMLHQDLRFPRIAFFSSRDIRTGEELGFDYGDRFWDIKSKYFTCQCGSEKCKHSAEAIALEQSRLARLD
#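 AlphaScreen read-out: biotin-H3K9 peptide (500 nM) methylation by 20 nM enzyme with 20 uM SAM, 2 h at room temperature after 15 min compound preincubation; anti-monomethyl H3K9 antibody plus donor/acceptor beads, 10 min dark.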
# FBPA coupling cs: coupling enzyme interference in Giardia aldolase counter-screen | coupling enzyme system counterscreen, AmpLite Red fluorescence | activity change, negative = inhibition, % at 58.2 µM, hits read low | 290,000 compounds, 0.67% hits | AID 2472; in the data active means activity change below about -30%
#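 Coupling enzymes only (glyceraldehyde-3-phosphate) + compound, at 57.5 uM final, 10 min RT; add substrate/coupling/AmpLite Red mix, 20 min RT; fluorescence ex 525/em 598 nm. Actives flag coupling-system interference.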
# Sfp PPTase inh: Sfp phosphopantetheinyl transferase inhibition | Biochemical Sfp PPTase activity, qHTS | Potency, µM, for the others: largest response in the series, negative = inhibition, actives largely listed as inhibitors | 310,000 compounds, 3.5% hits | AID 1490;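 further: the enzyme is Sfp with the accession as filed and its product quenches rhodamine fluorescence; potency means the concentration at half of the fitted maximal effect; 0% = enzyme reaction without inhibitor and -100% = no enzyme wells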
#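 Compounds were incubated with enzyme (final 15 nM) for 15 min at room temperature before substrate addition started the reaction. Fluorescence at 525 nm excitation, 598 nm emission was recorded immediately and after 30 minutes.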
# Tau ThT inhib: inhibitors of human tau fibril formation, thioflavin T binding. P10636. recombinant tau K18 P301L (four-repeat tau fragment), heparin-induced fibrillization, ThT fluorescence. Potency, µM (highest dose often 57.4 µM), inactives show top-dose activity, negative = inhibition, usual class: inhibitors. 270,000 compounds, 2.1% hits; further: potency means the concentration at half of the fitted maximal effect; nearly all actives have a fitted effect of over 55% in size
#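 K18 P301L tau (15 uM + 0.24 uM Alexa 594-tagged), heparin 20 uM, NaOAc pH 7, 6 h 37 C; ThT 30 uM, 1 h RT, ex 450/em 510 nm.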
# * marks the source's active call; other numbers are inactive results; u = inconclusive; x = no result shown; [ ] = remark or other dose. Unless noted, the call rests on the fitted dose curve; in most records, active means well fitted curve in the direction sought with a large enough effect; inconclusive means small, poorly fitted or top-dose-only effect, or another doubt; inactive means no such curve, though single readings can be large; an effect the other way counts as inactive or inconclusive. Unless noted, on the % scale 0 is the no-effect control and ±100 the full control effect.
SMILES,Tau FP inhib,Tau fluor counter,G9a block,FBPA coupling cs,Sfp PPTase inh,Tau ThT inhib
Cc1ccc(S(=O)(=O)NCC(c2ccc(N(C)C)cc2)N2CCCC2)cc1 (stereo unspecified),12%,-7%,u,x,x,-4%
CN(C)C1CCN(C(=O)c2cccc(OC3CCN(S(=O)(=O)N(C)C)CC3)c2)C1 (stereo unspecified),x,x,1%,x,18%,x
Cc1cnc(C(=O)NC2CCSc3ccccc32)cn1 (stereo unspecified),x,x,45µM*,0,4%,x
Nc1nc(N)c(N=Nc2ccc(S(N)(=O)=O)cc2)c(=O)[nH]1,0%,-14%,35%[0.501 µM],3,-10%,20µM*
COc1cc(/C=C/C(=O)O)cc(Br)c1O,0%,-15%,20%[12.7 µM],1,30%,-16%
O=C(N/N=C/c1ccc(OCc2ccc(F)cc2)cc1)c1ccccc1,-4%,-6%,24%,-1,3%,-15%
Cc1cccc2c(N=Nc3ccc(S(=O)(=O)Nc4cccc(Cl)c4)cc3[N+](=O)[O-])c(O)[nH]c12,4%,5.6µM*[quencher],u,5,17%,u
COc1ccc(C(=O)C2=NN(C(C)=O)CC2c2ccco2)cc1 (stereo unspecified),11%,-16%,13%[59 µM],2,10%,-12%
Cc1ccc(Cc2c(C)[nH]c(=S)[nH]c2=O)cc1,0%,3%,45µM*,1,13%,x
COCC(C)NC(=O)c1ccc2c(c1)S(=O)(=O)c1ccccc1C2=O (stereo unspecified),x,x,10%,x,12%,x
COc1cc(/C=N/NC(=O)NC23CC4CC(CC(C4)C2)C3)ccc1O,x,x,56µM*,-1,-13%,x
CC(=O)Nc1nc(C)c(C(C)(C)C)s1,-7%,-11%,29%[59 µM],2,u,-3%
COc1ccc([C@@H](C)NC(=O)c2ccc3oc(C(C)C)nc3c2)cc1,x,x,18%[59 µM],0,19%,x
C=CCn1c(-c2ccc(OC)cc2)csc1=Nc1c(C)n(C)n(-c2ccccc2)c1=O,-1%,-14%,u,9,-4%,-12%
c1ccc(C(c2ccccc2)c2noc(CN3CCC(c4ccncc4)CC3)n2)cc1,8%,2%,-33%,-1,9%,-18%
COc1ccc(CCNCC(=O)Nc2ccc(C(=O)N3CCCCC3)cc2)cc1,x,x,8.9µM*,1,u,x
Cc1ccccc1C1=Nn2c(nnc2-c2ccco2)SC1,-7%,-11%,28µM*,1,u,-9%
Cc1ccc(OC(C)C(=O)N=Nc2c(O)[nH]c3ccc([N+](=O)[O-])cc23)cc1 (stereo unspecified),6%,16µM*[quencher],-50%,0,4%,u
CCC(CC)C(=O)Nc1ccc(S(=O)(=O)N2CCC(c3nc4ccccc4s3)CC2)cc1,-7%,0%,u,x,x,0%
Cc1ccc(-c2noc(CN(C3CCCCC3)S(=O)(=O)c3ccc(C)cc3)n2)cc1,-18%,u,12%[59 µM],x,x,-16%
CCn1c(O)c(C=C2N=c3ccccc3=N2)sc1=S,1%,-12%,u,4,6%,-17%
O=C(c1ccco1)N1CCN(Cc2cccc3ccccc23)CC1,x,x,14µM*,-1,u,x
O=C(CSc1ncccc1-c1nc2ccccc2[nH]1)NC1CC1,0%,-12%,2%,1,-6%,-8%
CCc1nc(N2CCN(Cc3ccc4c(c3)OCO4)CC2)c2oc3ccccc3c2n1,-3%,-15%,u,1,35µM*,u
CSCCC1NC2(C(=O)Nc3c2ccc(Cl)c3C)[C@@H]2C(=O)N(C3CCCC3)C(=O)[C@H]12 (stereo partly specified),u,-13%,u,0,-2%,-1%
SMILES,Tau FP inhib,Tau fluor counter,G9a block,FBPA coupling cs,Sfp PPTase inh,Tau ThT inhib
COC(=O)C1=C(C)N=C2SCCC(=O)N2C1c1cc(Br)ccc1OC (stereo unspecified),3%,u,-8%,-1,11%,5µM*
O=C1Nc2ccc([N+](=O)[O-])cc2OC1CCN1CCN(c2ccccc2)CC1 (stereo unspecified),1%,-23%,-37%,1,11%,10µM*
COc1ccc(-c2nnc(SCC(=O)NC3CCCCC3)n2N)cc1,x,x,45µM*,x,x,x
CCc1c(C)sc(NC(=O)OC)c1C(=O)N1CCCCC1,-1%,1%,u,1,50µM*,-7%
COc1ccc(OC)c(-c2ccccc2/C=N/NS(=O)(=O)c2ccc(C)cc2)c1,-2%[11.6 µM],-17%[11.6 µM],x,8,-5%,-16%[11.5 µM]
S=C(Nc1ccc(Oc2ccccc2)cc1)N(CCCN1CCOCC1)Cc1ccccn1,12%,-17%,32µM*,0,-76%,u
NS(=O)(=O)c1ccc(NNC(=O)c2sccc2Cl)cc1,-21%,-19%,7.1µM*,0,12%,x
CCOC(=O)c1ccccc1NC(=O)c1sc2nc3n(c(=O)c2c1C)CCCCC3,-4%,-3%,5%[59 µM],x,x,-2%
O=C(CN1CCN(c2ccccc2)CC1)N/N=C/c1cccc(F)c1,7%,-16%,-2%[59 µM],-1,-4%,-12%
Cc1ccc(OCC(=O)NC2CCS(=O)(=O)C2)c([N+](=O)[O-])n1 (stereo unspecified),x,x,-1%,x,x,x
COc1ccc(C(C)=O)cc1COC(=O)C1CC(=O)N(Cc2ccccc2)C1 (stereo unspecified),x,x,-7%,x,17%,x
CCc1ccc(S(=O)(=O)c2nnn3c2nc(N2CCCC2)c2sccc23)cc1,2%,5%,18%[59 µM],x,x,7%
O=C(NCc1n[nH]c(=S)n1-c1ccc(Br)cc1)c1ccc(S(=O)(=O)N2CCOCC2)cc1,-7%,-14%,3.2µM*,1,0%,-3%
N#CCCCN1C(=O)C(O)(CC(=O)c2ccc3c(c2)OCCO3)c2ccccc21 (stereo unspecified),-2%,-7%,35µM*,1,17%,u
[O-]C1=N/[N+](=C/c2ccccc2)CC1,-3%,8%,14µM*,1,0%,x
COC(=O)C(Cc1ccc(O)cc1)NC(=O)CCOc1ccc(OC)cc1 (stereo unspecified),x,x,13%[59 µM],-1,24%,x
COc1ccc2cc(C#N)c(N3CCOCC3)nc2c1,x,x,x,0,0%,x
NS(=O)(=O)c1ccc(CCNC(=O)C2CCCN2S(=O)(=O)c2cccc3nsnc23)cc1 (stereo unspecified),x,x,79µM*,x,8%,x
